Data: PubChem BioAssay (NCI)
This is part of a sample that, as a whole, favours compounds with a hit. Of some 83,000 tested, about 20% had one in any assay.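 Testing used 96-well plates and a 48-hour single-concentration exposure. Example: -40 means 40% of the starting cells died.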

How the values were obtained:
Experiment in all cases: NCI-60 one-dose screen, 48 h (100 = growth as untreated, 0 = no growth, -100 = all killed)
Settings in all cases: 10 µM unless noted; active = growth percent below 10; inactive = the rest
NCI-H23 lung = tested on: NCI-H23 lung
NCI-H226 lung = tested on: NCI-H226 lung
NCI-H322M lung = tested on: NCI-H322M lung
HOP-62 NSCLC = tested on: HOP-62 NSCLC
NCI-H460 lung = tested on: NCI-H460 lung
HOP-92 NSCLC = tested on: HOP-92 NSCLC
NCI-H522 lung = tested on: NCI-H522 lung
A549/ATCC NSCLC = tested on: A549/ATCC NSCLC
786-0 renal = tested on: 786-0 renal
COLO 205 colon = tested on: COLO 205 colon

Measured: growth

O=Cc1ccc(F)cc1
inactive: NCI-H23 lung 105% | NCI-H226 lung 94.7% | NCI-H322M lung 90.6% | HOP-62 NSCLC 108% | NCI-H460 lung 93.9% | HOP-92 NSCLC 103% | NCI-H522 lung 97.8% | A549/ATCC NSCLC 108% | 786-0 renal 102% | COLO 205 colon 111%

CC(C)C(C)(C)C(=O)C(C)(C)C(C)(C)C
inactive: NCI-H23 lung 90.6% | NCI-H226 lung 90.5% | NCI-H322M lung 97.9% | HOP-62 NSCLC 103% | NCI-H460 lung 101% | HOP-92 NSCLC 88.3% | NCI-H522 lung 92.4% | A549/ATCC NSCLC 93.3% | 786-0 renal 108% | COLO 205 colon 104%

Cc1ccc(Cc2ccc(C)cc2)cc1
inactive: NCI-H23 lung 106% | NCI-H226 lung 100% | NCI-H322M lung 98.3% | HOP-62 NSCLC 98.1% | NCI-H460 lung 111% | HOP-92 NSCLC 97.5% | NCI-H522 lung 95.3% | A549/ATCC NSCLC 102% | 786-0 renal 96.1% | COLO 205 colon 107%

O=C(Nc1ccccc1)c1ccco1
inactive: NCI-H23 lung 96.2% | NCI-H226 lung 99.1% | NCI-H322M lung 101% | HOP-62 NSCLC 101% | NCI-H460 lung 108% | HOP-92 NSCLC 98.8% | NCI-H522 lung 100% | A549/ATCC NSCLC 97.9% | 786-0 renal 92.8% | COLO 205 colon 115%

Clc1ccc(C(SCc2ccccc2)SCc2ccccc2)cc1
inactive: NCI-H23 lung 86.1% | NCI-H226 lung 86.3% | NCI-H322M lung 111% | HOP-62 NSCLC 92.1% | NCI-H460 lung 98.3% | HOP-92 NSCLC 83% | NCI-H522 lung 80.5% | A549/ATCC NSCLC 97.6% | 786-0 renal 111% | COLO 205 colon 90.1%

COC1(OC)C2(Cl)C(Cl)=C(Cl)C1(Cl)C1COCC12 (stereo not given)
inactive: NCI-H23 lung 109% | NCI-H226 lung 93.6% | NCI-H322M lung 104% | HOP-62 NSCLC 96.5% | NCI-H460 lung 86.8% | HOP-92 NSCLC 105% | NCI-H522 lung 79.5% | A549/ATCC NSCLC 64% | 786-0 renal 104% | COLO 205 colon 113%

CC(=O)NC(CCC(=O)c1ccccc1)C(=O)O (stereo not given)
inactive: NCI-H23 lung 101% | NCI-H226 lung 91.1% | NCI-H322M lung 98.5% | HOP-62 NSCLC 76.2% | NCI-H460 lung 102% | HOP-92 NSCLC 97.6% | NCI-H522 lung 90.2% | A549/ATCC NSCLC 63.3% | 786-0 renal 87.9% | COLO 205 colon 108%

CCC(=O)Oc1c(C)cc(O)c2ccccc12
inactive: NCI-H23 lung 83.5% | NCI-H226 lung 86.8% | NCI-H322M lung 87.4% | HOP-62 NSCLC 79.5% | NCI-H460 lung 95.6% | HOP-92 NSCLC 79.5% | NCI-H522 lung 84.5% | A549/ATCC NSCLC 93.4% | 786-0 renal 84.7% | COLO 205 colon 110%

O=C(c1ccccc1O)N1CCCC1
inactive: NCI-H23 lung 99.3% | NCI-H226 lung 94.5% | NCI-H322M lung 101% | HOP-62 NSCLC 89.7% | NCI-H460 lung 105% | HOP-92 NSCLC 94.5% | NCI-H522 lung 76.1% | A549/ATCC NSCLC 74.9% | 786-0 renal 95.9% | COLO 205 colon 103%

CC1CCC(C(C)(C)[N+](C)(C)C)CC1 (stereo not given)
inactive: NCI-H23 lung 100% | NCI-H226 lung 100% | NCI-H322M lung 106% | HOP-62 NSCLC 96.9% | NCI-H460 lung 107% | HOP-92 NSCLC 101% | NCI-H522 lung 106% | A549/ATCC NSCLC 95.9% | 786-0 renal 96.1% | COLO 205 colon 106%

COc1cc(C(=O)NC(=S)NCc2ccncc2)cc(OC)c1OC
inactive: NCI-H23 lung 91.8% | NCI-H226 lung 86.4% | NCI-H322M lung 89.5% | HOP-62 NSCLC 107% | NCI-H460 lung 110% | HOP-92 NSCLC 89.2% | NCI-H522 lung 56.7% | A549/ATCC NSCLC 99% | 786-0 renal 97.5% | COLO 205 colon 95.3%

O=c1[nH]c(=O)c2cc(Cl)cc(Cl)c2[nH]1
inactive: NCI-H23 lung 101% | NCI-H226 lung 96.8% | NCI-H322M lung 94.8% | HOP-62 NSCLC 113% | NCI-H460 lung 112% | HOP-92 NSCLC 104% | NCI-H522 lung 99.7% | A549/ATCC NSCLC 108% | 786-0 renal 101% | COLO 205 colon 117%

CCOC(=O)C(COS(C)(=O)=O)(COS(C)(=O)=O)C(=O)OCC
inactive: NCI-H23 lung 99.5% | NCI-H226 lung 105% | NCI-H322M lung 101% | HOP-62 NSCLC 98.1% | NCI-H460 lung 109% | HOP-92 NSCLC 86% | NCI-H522 lung 96% | A549/ATCC NSCLC 105% | 786-0 renal 108% | COLO 205 colon 107%

O=C(N/N=C\c1ccc(Cl)cc1Cl)c1ccncc1
inactive: NCI-H23 lung 103% | NCI-H226 lung 102% | NCI-H322M lung 106% | HOP-62 NSCLC 112% | NCI-H460 lung 105% | HOP-92 NSCLC 87.9% | NCI-H522 lung 84.8% | A549/ATCC NSCLC 91% | 786-0 renal 90.5% | COLO 205 colon 118%

OC1Cc2ccccc2C1
inactive: NCI-H23 lung 90.2% | NCI-H226 lung 101% | NCI-H322M lung 98.7% | HOP-62 NSCLC 95.7% | NCI-H460 lung 104% | HOP-92 NSCLC 68.7% | NCI-H522 lung 92.6% | A549/ATCC NSCLC 97.1% | 786-0 renal 98.7% | COLO 205 colon 98.8%

COC(=O)Cc1cc(COC(C)=O)ccc1C
inactive: NCI-H23 lung 104% | NCI-H226 lung 107% | NCI-H322M lung 110% | HOP-62 NSCLC 110% | NCI-H460 lung 109% | HOP-92 NSCLC 79% | NCI-H522 lung 99.2% | A549/ATCC NSCLC 99.1% | 786-0 renal 100% | COLO 205 colon 120%

O=c1nc(Nc2cccc(Cl)c2)oc2cc(Cl)oc(=O)c12
inactive: NCI-H23 lung 64.5% | NCI-H226 lung 94.9% | NCI-H322M lung 108% | HOP-62 NSCLC 81.5% | NCI-H460 lung 98.8% | HOP-92 NSCLC 47.2% | NCI-H522 lung 26.2% | A549/ATCC NSCLC 101% | 786-0 renal 85.2% | COLO 205 colon 80.1%
